{
  "source": "the supplement of paper PMC8975748",
  "note": "Counter-ions that a name gives are not always drawn.",
  "data": [
    {"test_system": "Saccharomyces cerevisiae BY4741 SeMeCo community", "assay": "z-score of subpopulation abundance vs DMSO median, subpopulation auxotrophic for U; higher = larger share of this subpopulation than in DMSO controls", "conditions": "10 µM; 24 h; SM minimal medium; subpopulation (auxotrophy): U", "experimental": "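Fluorescent four-plasmid SeMeCo (self-establishing metabolically cooperating S. cerevisiae BY4741 community; plasmids pH-mRuby2, pL-mWasabi, pU-eCFP, pM-TagRFP657) was grown 24 h in minimal SM medium with each Selleck FDA-approved drug at 10 µM in 384-well plates. Cells were fixed and imaged by high-content confocal microscopy. For each auxotrophic subpopulation (and the prototroph), a z-score gives the deviation from the DMSO vehicle-control population median.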", "values": [
      {"smiles": "O=C(O)c1ccccc1C(=O)Nc1ccc(S(=O)(=O)Nc2nccs2)cc1", "note": "[Phthalylsulfathiazole]", "z-score of subpopulation abundance": 1.18},
      {"smiles": "Cc1c(C(N)=O)cc([N+](=O)[O-])cc1[N+](=O)[O-]", "note": "[Dinitolmide]", "z-score of subpopulation abundance": 0.48},
      {"smiles": "COC(=O)C1=C(C)NC(C)=C(C(=O)OCCN(C)Cc2ccccc2)C1c1cccc([N+](=O)[O-])c1", "note": "(stereo not given) [Nicardipine HCl]", "z-score of subpopulation abundance": -0.42},
      {"smiles": "CCCCN1CCCCC1C(=O)Nc1c(C)cccc1C", "note": "(stereo not given) [Bupivacaine HCl]", "z-score of subpopulation abundance": 0.36},
      {"smiles": "CCCCOc1ccc(CC(=O)NO)cc1", "note": "[Bufexamac]", "z-score of subpopulation abundance": 0.85},
      {"smiles": "CN(C)CCC=C1c2ccccc2CCc2ccccc21", "note": "[Amitriptyline HCl]", "z-score of subpopulation abundance": -0.21},
      {"smiles": "COCC(=O)Nc1cc(Sc2ccccc2)ccc1N=C(NC(=O)OC)NC(=O)OC", "note": "[Febantel]", "z-score of subpopulation abundance": -1.73},
      {"smiles": "C[C@H]1c2cccc(O)c2C(O)=C2C(=O)[C@]3(O)C(O)=C(C(N)=O)C(=O)[C@@H](N(C)C)[C@@H]3[C@@H](O)[C@@H]21", "note": "[Doxycycline monohydrate]", "z-score of subpopulation abundance": -0.54},
      {"smiles": "CC[C@H](C)C[C@H](C)CCCCCCCCC(=O)N[C@H]1C[C@@H](O)[C@@H](NCCN)NC(=O)[C@@H]2[C@@H](O)CCN2C(=O)[C@H]([C@H](O)CCN)NC(=O)[C@H]([C@H](O)[C@@H](O)c2ccc(O)cc2)NC(=O)[C@@H]2C[C@@H](O)CN2C(=O)[C@H]([C@@H](C)O)NC1=O", "note": "[Caspofungin Acetate]", "z-score of subpopulation abundance": -3.79},
      {"smiles": "Cc1c(S(=O)(=O)O)oc2c1C(=O)C(=O)c1c-2ccc2c1CCCC2(C)C", "note": "[Tanshinone IIA sulfonate (sodium)]", "z-score of subpopulation abundance": -1.39},
      {"smiles": "OC(c1cc(C(F)(F)F)nc2c(C(F)(F)F)cccc12)C1CCCCN1", "note": "(stereo not given) [Mefloquine HCl]", "z-score of subpopulation abundance": 0.95},
      {"smiles": "CC[C@H](C)C(=O)O[C@H]1C[C@H](O)C=C2C=C[C@H](C)[C@H](CC[C@@H](O)C[C@@H](O)CC(=O)O)[C@H]21", "note": "[Pravastatin sodium]", "z-score of subpopulation abundance": -0.09},
      {"smiles": "CCOC(=O)c1ccc(N)cc1", "note": "[Benzocaine]", "z-score of subpopulation abundance": -1.34},
      {"smiles": "O=S1(=O)CCN(CN2CCS(=O)(=O)NC2)CN1", "note": "[Taurolidine]", "z-score of subpopulation abundance": 0.64},
      {"smiles": "CO/N=C(/C(=O)N[C@@H]1C(=O)N2C(C(=O)OCOC(=O)C(C)(C)C)=C(C)CS[C@H]12)c1csc(N)n1", "note": "[Cefetamet pivoxil hydrochloride]", "z-score of subpopulation abundance": 0.3},
      {"smiles": "O=C(Cn1ccnc1[N+](=O)[O-])NCc1ccccc1", "note": "[Benznidazole]", "z-score of subpopulation abundance": 0.63},
      {"smiles": "CCCCNC(=O)NS(=O)(=O)c1ccc(C)cc1", "note": "[Tolbutamide]", "z-score of subpopulation abundance": 0.61},
      {"smiles": "O=C1[C@@H]2[C@H]3CC[C@H](C3)[C@@H]2C(=O)N1C[C@@H]1CCCC[C@H]1CN1CCN(c2nsc3ccccc23)CC1", "note": "[lurasidone]", "z-score of subpopulation abundance": -1.4},
      {"smiles": "CCOC(=O)C1=C(COCCN)NC(C)=C(C(=O)OC)[C@@H]1c1ccccc1Cl", "note": "[Levamlodipine]", "z-score of subpopulation abundance": -7.34},
      {"smiles": "CCCc1nn(C)c2c(=O)[nH]c(-c3cc(S(=O)(=O)N4CCN(C)CC4)ccc3OCC)nc12", "note": "[Sildenafil Mesylate]", "z-score of subpopulation abundance": 1.64},
      {"smiles": "CN1C2CCCC1CC(NC(=O)c1nn(C)c3ccccc13)C2", "note": "(stereo not given) [Granisetron]", "z-score of subpopulation abundance": 0.07},
      {"smiles": "NNc1nncc2ccccc12", "note": "[Hydralazine HCl]", "z-score of subpopulation abundance": 0.89},
      {"smiles": "C#CCC(Cc1cnc2nc(N)nc(N)c2n1)c1ccc(C(=O)N[C@@H](CCC(=O)O)C(=O)O)cc1", "note": "(stereo not given in full) [Pralatrexate]", "z-score of subpopulation abundance": -4.47},
      {"smiles": "Cc1nnc(NS(=O)(=O)c2ccc(N)cc2)s1", "note": "[Sulfamethizole]", "z-score of subpopulation abundance": -0.15},
      {"smiles": "Nc1ccc(S(=O)(=O)c2ccc(N)cc2)cc1", "note": "[Dapson]", "z-score of subpopulation abundance": 0.04},
      {"smiles": "CCn1cc(C(=O)O)c(=O)c2cc(F)c(N3CCN(C)CC3)cc21", "note": "[Pefloxacin Mesylate Dihydrate]", "z-score of subpopulation abundance": 0.5},
      {"smiles": "C[C@@H](O)[C@H]1C(=O)N2C(C(=O)O)=C([C@H]3CCCO3)S[C@H]12", "note": "[Faropenem Sodium]", "z-score of subpopulation abundance": 1.08},
      {"smiles": "CC1(C)S[C@@H]2[C@H](NC(=O)[C@H](N)c3ccccc3)C(=O)N2[C@H]1C(=O)OCOC(=O)[C@@H]1N2C(=O)C[C@H]2S(=O)(=O)C1(C)C", "note": "[Sultamicillin Tosylate]", "z-score of subpopulation abundance": 0.67},
      {"smiles": "CN1CCN(C2=Nc3ccccc3Oc3ccc(Cl)cc32)CC1", "note": "[Loxapine Succinate]", "z-score of subpopulation abundance": 0.78},
      {"smiles": "COCCCC/C(=N\\OCCN)c1ccc(C(F)(F)F)cc1", "note": "[Fluvoxamine maleate]", "z-score of subpopulation abundance": -0.51},
      {"smiles": "CCN(CC)CCNC(=O)c1cc(S(C)(=O)=O)ccc1OC", "note": "[Tiapride Hydrochloride]", "z-score of subpopulation abundance": 0.29},
      {"smiles": "CO/N=C(\\C(=O)N[C@@H]1C(=O)N2C(C(=O)O)=C(COC(C)=O)CS[C@H]12)c1csc(N)n1", "note": "[Cefotaxime sodium]", "z-score of subpopulation abundance": 1.03},
      {"smiles": "CS(=O)(=O)Nc1ccc([N+](=O)[O-])cc1Oc1ccccc1", "note": "[Nimesulide]", "z-score of subpopulation abundance": -0.45},
      {"smiles": "COc1cc(NS(=O)(=O)c2ccc(N)cc2)nc(OC)n1", "note": "[SulfadiMethoxine sodium]", "z-score of subpopulation abundance": -0.68},
      {"smiles": "NC(=O)c1cnccn1", "note": "[Pyrazinamide]", "z-score of subpopulation abundance": 1.27},
      {"smiles": "CCN1CCCC1CNC(=O)c1cc(S(=O)(=O)CC)c(N)cc1OC", "note": "(stereo not given) [Amisulpride]", "z-score of subpopulation abundance": 0.31},
      {"smiles": "CO/N=C(\\C(=O)N[C@@H]1C(=O)N2C(C(=O)O)=C(Cn3ccc(=N)n3CCO)CS[C@H]12)c1csc(N)n1", "note": "[Cefoselis Sulfate]", "z-score of subpopulation abundance": 0.03},
      {"smiles": "CCCCNc1ccc(C(=O)OCCN(C)C)cc1", "note": "[Tetracaine HCl]", "z-score of subpopulation abundance": 0.72},
      {"smiles": "CCC(=O)c1c(O)cc(O)cc1O", "note": "[Flopropione]", "z-score of subpopulation abundance": -0.13},
      {"smiles": "CC(=O)[C@H]1CC[C@H]2[C@@H]3CC=C4C[C@@H](O)CC[C@]4(C)[C@H]3CC[C@]12C", "note": "[Pregnenolone]", "z-score of subpopulation abundance": -0.89}
    ]}
  ]
}
